Results on 13 molecules are retold here after PubChem BioAssay (NCI).

Some test systems named below: RPMI-8226 leukemia; OVCAR-8 ovarian; OVCAR-5 ovarian; OVCAR-4 ovarian; SK-OV-3 ovarian; IGROV1 ovarian; OVCAR-3 ovarian; HS 578T breast; NCI/ADR-RES ovarian; T-47D breast.
Assay in all cases: NCI-60 one-dose screen, 48 h (100 = growth as untreated, 0 = no growth, -100 = all killed)
Conditions in all cases: 10 µM unless noted

Compounds without any hit were thinned out: in the full panel of roughly 83,000, 20% have a hit.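 Note: values are percent growth. 100 is the growth of untreated cells, values between 100 and 0 indicate rising inhibition; between -100 and 0 indicates cell death.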 Values without a mark were called inactive. Activity calls are given as the source filed them. How the source made its calls: active means growth percent below 10; inactive means the rest.

Take `COc1ccc(/C=C/C(=O)c2ccc(NC(=O)CSc3nnc(-c4ccc(OC)c(OC)c4)n3-c3ccccc3)cc2)cc1`: the growth is -25% (active) with RPMI-8226 leukemia; 11.4% with OVCAR-8 ovarian; 112% with OVCAR-5 ovarian; 91.3% in the experiment on OVCAR-4 ovarian; 85.1% with SK-OV-3 ovarian; -36.7% (active) in the experiment on IGROV1 ovarian. Also, the growth with OVCAR-3 ovarian was 59.8%; with HS 578T breast, 86.6%; in the experiment on NCI/ADR-RES ovarian it was 57.4%; in the experiment on T-47D breast, 36.2%.

As to `CC(=O)Oc1c2c(nc3c1c1ccccc1n3Cc1ccccc1)-c1ccccc1C2`, the growth is 73.3% in the experiment on RPMI-8226 leukemia; 88.4% in the experiment with OVCAR-8 ovarian; 97% in the experiment on OVCAR-5 ovarian; 83.9% in the experiment on OVCAR-4 ovarian; 92% in the experiment on SK-OV-3 ovarian; 81.1% in the experiment on IGROV1 ovarian. The growth in the experiment on OVCAR-3 ovarian is 79%; with HS 578T breast, 94.4%; in the experiment on NCI/ADR-RES ovarian, 85.5%; with T-47D breast, 56.7%.

As to `C=C1C(=O)O[C@H]2[C@H]1CC/C(C=Nc1c(N)cc(C(F)(F)F)cc1Br)=C\CC[C@@]1(C)O[C@@H]21`, the growth is -23.4% (active) in the experiment with RPMI-8226 leukemia; -8.6% (active) with OVCAR-8 ovarian; 42.8% in the experiment on OVCAR-5 ovarian; 55.3% with OVCAR-4 ovarian; 83.1% with SK-OV-3 ovarian; -9.71% (active) with IGROV1 ovarian. In addition, the growth in the experiment on OVCAR-3 ovarian is -91.9% (active); in the experiment with HS 578T breast, 6.58% (active); in the experiment on NCI/ADR-RES ovarian, 9.14% (active); with T-47D breast it was -16.3% (active).

Take `[2H]c1nc(Nc2ncc3cc(C(=O)N(C)C)n(C4CCCC4)c3n2)c([2H])c([2H])c1N1C([2H])([2H])C([2H])([2H])NC([2H])([2H])C1([2H])[2H]`: the growth in the experiment on RPMI-8226 leukemia was 31%; in the experiment on OVCAR-8 ovarian it was 73.8%; in the experiment on OVCAR-5 ovarian, 40.3%; with OVCAR-4 ovarian, 93.1%; in the experiment with SK-OV-3 ovarian, 57.1%; in the experiment on IGROV1 ovarian, 65.8%. Besides, the growth in the experiment on OVCAR-3 ovarian was 97%; in the experiment with HS 578T breast, 67.1%; with NCI/ADR-RES ovarian, 106%; in the experiment with T-47D breast it was 53.2%.

`OCCNc1nc(NCCO)nc(Nc2ccc(C3=NN(c4cc(Cl)cc(Cl)c4)C(c4ccc(C(F)(F)F)cc4)C3)cc2)n1` (stereo not given): the growth is -1.42% (active) in the experiment with RPMI-8226 leukemia; 39.5% in the experiment on OVCAR-8 ovarian; 89% in the experiment with OVCAR-5 ovarian; 53.6% in the experiment on OVCAR-4 ovarian; 70.1% in the experiment with SK-OV-3 ovarian; 41.7% with IGROV1 ovarian. Moreover, the growth with OVCAR-3 ovarian is 4.39% (active); in the experiment on HS 578T breast it was 43.6%; in the experiment with NCI/ADR-RES ovarian, 55.6%; in the experiment with T-47D breast, 53.5%.

Take `O=C1CC23OC(C(O)c4ccccc4N12)C1C(c2ccccc2)=NOC13` (stereo not given): the growth in the experiment with RPMI-8226 leukemia is 28.5%; in the experiment on OVCAR-8 ovarian, 70.4%; in the experiment on OVCAR-5 ovarian it was 81.2%; with OVCAR-4 ovarian, 89.7%; in the experiment with SK-OV-3 ovarian it was 79.9%; with IGROV1 ovarian, 43.6%. Moreover, the growth with OVCAR-3 ovarian was 56.7%; in the experiment on HS 578T breast, 52.2%; in the experiment on NCI/ADR-RES ovarian, 15.8%; in the experiment with T-47D breast, 52.8%.

As for `CCCCN(CCCC)CC(CN(CC)CC)OC(=O)Nc1ccccc1` (stereo not given), the growth was 96.7% in the experiment on RPMI-8226 leukemia; 106% in the experiment with OVCAR-8 ovarian; 76.7% in the experiment with OVCAR-5 ovarian; 77.1% with OVCAR-4 ovarian; 87.4% with SK-OV-3 ovarian; 57% in the experiment with IGROV1 ovarian. For the same molecule, the growth is 108% in the experiment with OVCAR-3 ovarian, 113% in the experiment on HS 578T breast, 82.4% in the experiment on NCI/ADR-RES ovarian and 92.2% in the experiment with T-47D breast.

For `COc1cc(-c2csc(NC(=O)Nc3ccc(C(F)(F)F)cc3)n2)cc(OC)c1OC`, the growth in the experiment on RPMI-8226 leukemia is -11.5% (active); in the experiment with OVCAR-8 ovarian, 3.06% (active); with OVCAR-5 ovarian, 33%; with OVCAR-4 ovarian, 13.4%; in the experiment on SK-OV-3 ovarian, -3.3% (active); in the experiment on IGROV1 ovarian it was 42.8%. Besides, the growth in the experiment on OVCAR-3 ovarian was 1.73% (active); with HS 578T breast it was 6.93% (active); in the experiment on NCI/ADR-RES ovarian, -1.59% (active); with T-47D breast it was -3.68% (active).

In the case of `Cc1cccc(C)c1NCc1nnc(-c2ccco2)o1`, the growth is 77.9% in the experiment on RPMI-8226 leukemia; 98.2% with OVCAR-8 ovarian; 99.8% in the experiment on OVCAR-5 ovarian; 101% with OVCAR-4 ovarian; 87% in the experiment with SK-OV-3 ovarian; 85.3% in the experiment with IGROV1 ovarian. The growth was 94.8% with OVCAR-3 ovarian, 91.5% with HS 578T breast, 97.3% in the experiment on NCI/ADR-RES ovarian and 80.6% with T-47D breast.

For the molecule `COc1ccccc1C(=O)/C=C/c1cc2cccc(OC)c2[nH]c1=O`, the growth is -14.5% (active) in the experiment on RPMI-8226 leukemia; -5.37% (active) in the experiment on OVCAR-8 ovarian; 13.1% in the experiment on OVCAR-5 ovarian; 15.4% in the experiment with OVCAR-4 ovarian; 16.3% in the experiment with SK-OV-3 ovarian; 2.88% (active) in the experiment on IGROV1 ovarian. Further, the growth in the experiment on OVCAR-3 ovarian is -9.01% (active); in the experiment on HS 578T breast, 39.3%; with NCI/ADR-RES ovarian it was 3.01% (active); with T-47D breast, 11.3%.

Consider `Cc1c(Cl)cccc1NC(=O)c1sc2nc3c(cc2c1N)COCC3`, for which the growth is 30.3% in the experiment with RPMI-8226 leukemia; 33.6% with OVCAR-8 ovarian; 55.3% in the experiment with OVCAR-5 ovarian; 60.9% in the experiment with OVCAR-4 ovarian; 26.5% with SK-OV-3 ovarian; 45.8% in the experiment on IGROV1 ovarian. Moreover, the growth in the experiment on OVCAR-3 ovarian was 17.8%; with HS 578T breast, 40.1%; in the experiment with NCI/ADR-RES ovarian, 6.51% (active); with T-47D breast it was 32.4%.

As to `CCOC(=O)NCCc1nc2c([nH]1)c(=O)n(C)c(=O)n2C`, the growth is 106% in the experiment on RPMI-8226 leukemia; 107% with OVCAR-8 ovarian; 90.3% in the experiment on OVCAR-5 ovarian; 107% with OVCAR-4 ovarian; 122% with SK-OV-3 ovarian; 97.1% with IGROV1 ovarian. Besides, the growth with OVCAR-3 ovarian is 113%; in the experiment with HS 578T breast, 104%; in the experiment on NCI/ADR-RES ovarian, 99.8%; with T-47D breast, 102%.

Consider `COC(=O)/C=C/c1cc(OC(C)=O)c2c(c1)C(C(=O)OC)C(c1ccc(OC(C)=O)c(OC(C)=O)c1)O2` (stereo not given), for which the growth in the experiment with RPMI-8226 leukemia is 11.1%; with OVCAR-8 ovarian, -12.5% (active); with OVCAR-5 ovarian it was 50.5%; in the experiment on OVCAR-4 ovarian it was 49.5%; with SK-OV-3 ovarian it was 18.8%; in the experiment on IGROV1 ovarian, 20.1%. The growth with OVCAR-3 ovarian was 3.01% (active); in the experiment with HS 578T breast it was 41.1%; in the experiment on NCI/ADR-RES ovarian it was 6.1% (active); with T-47D breast, 49.3%.
